LGR2 antag – inhibitors of bursicon-induced Drosophila LGR2 receptor cAMP signaling | 0.35% of 380,000 active | AID 720647 | inhibition, % at 9.99 µM | HEK293 LGR2, CRE-luciferase, bursicon-stimulated, 4 h;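 active = drop in luminescence signal, shown as inhibition above about 50% in the replicate tests, limit read from the data, passing the limit was not always enough; inconclusive = probably only some replicates passing the limit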;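 also: agonist challenge used bursicon conditioned medium at about half maximal strength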
TWEAK Fn14 block – blocks TWEAK-Fn14 interaction in a reporter cell assay | TWEAK-stimulated Fn14 reporter cells, luciferase luminescence, 8 h | 2% of 360,000 active | inhibition, % at 10 µM; in the data active = inhibition above about 50%
EBV LMP1 NFkB – reduces LMP1-driven NF-kappaB luciferase signal; LMP1-induced NF-kappaB luciferase reporter cells, luminescence; AID 504558; 0.69% of 350,000 active; inhibition, % at 12.5 µM; in the data active = inhibition above about 41%; inconclusive = no clear call, values can overlap the other calls;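 also: 0% = neutral control wells and 100% = reference inhibitor control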
HSF1 inh – HSF1 inhibition. NIH3T3-HGL HSE-luciferase, MG132-induced, luminescence 8 h; hits give low values. activity change, negative = inhibition, % at 7.5 µM (by protocol). 0.77% of 300,000 active. AID 2098;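 active = more than half of replicate wells show activity change below -50%, luminescence cut by over half; inconclusive = some wells, but at most half, below -50%; inactive = no replicate well below -50%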;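 also: luciferase reports HSF-1 transcriptional activity via heat shock element; 0% = median of DMSO wells and -100% = zero luminescence signal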
HSF1 activator – increases HSF-1 driven luciferase reporter signal; NIH3T3-HGL HSF-1 luciferase reporter, MG132, 8 h; 100% = twice DMSO control signal; activation, % at 9 µM; 1.7% of 300,000 active;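 active = mean replicate activation of at least 50% with a set share of replicates each reaching 50%; inconclusive = only one of those two conditions met; inactive = mean below 50% and too few replicates reaching it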;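 also: 0% = median of the neutral control wells and 100% = twice that signal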
TROY signal inh – blocks TROY-dependent signaling in reporter cells | AID 1347056 | Q293 LMP1-TROYcd NF-kB luciferase reporter, 4 h | 0.98% of 360,000 active | inhibition, % at 10 µM;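 active = compounds whose plate-normalised and pattern-corrected inhibition of the luciferase reporter signal at the single screening dose is 50% or more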
* hit, by the source's call; ! = a repeat was not active. This is a sample that favours compounds with a hit; in the whole collection about 3.6% have one here.

Results for O=C(Cc1ccncc1)Nc1ccc2c(c1)[C@@H]1C[C@H](CC(=O)NC3CCCCC3)O[C@H](CO)[C@@H]1O2 ?
LGR2 antag: -3

How did O=S(=O)(Cc1ccccc1)NCC[C@H]1CC[C@H](NS(=O)(=O)c2ccc(F)cc2)[C@@H](CO)O1 do in these assays?
LGR2 antag: 15

Results for CCC(=O)N(C)C[C@H]1Oc2ncc(Br)cc2C(=O)N([C@H](C)CO)C[C@@H]1C ?
LGR2 antag: -13

How did Cc1ccsc1C(=O)OCC(=O)NC1CCCC1 do in these assays?
LGR2 antag: -13; TWEAK Fn14 block: -1; EBV LMP1 NFkB: -9; TROY signal inh: -12

What do the screens show for `COCCn1c(SCC(=O)c2cc(C)n(C)c2C)nc2ccccc2c1=O`?
LGR2 antag: 12; TWEAK Fn14 block: -11; EBV LMP1 NFkB: -23; HSF1 inh: -72*; HSF1 activator: -77; TROY signal inh: -5

How did COCCNC(=O)C[C@@H]1CC[C@@H]2[C@H](COC[C@H](O)CN2Cc2cccc(-c3ccncc3)c2)O1 do in these assays?
LGR2 antag: 20

Results for O=C1C=CC(=O)c2c(O)c(N3CCN(CCOCCO)CC3)c(Br)c(O)c21 ?
LGR2 antag: 6; TWEAK Fn14 block: -6; EBV LMP1 NFkB: 82*; TROY signal inh: 16

Results for CCN(CC)c1ccc2cc(-c3nc4ccccc4[nH]3)c(=O)oc2c1 ?
TWEAK Fn14 block: 88*; EBV LMP1 NFkB: 11; HSF1 inh: -33; HSF1 activator: -42; TROY signal inh: 73*

How did Cc1ccc(S(=O)(=O)N(C)c2c(C)ccc(S(=O)(=O)N3CCN(C=O)CC3)c2C)cc1 do in these assays?
LGR2 antag: 5; TWEAK Fn14 block: 1; EBV LMP1 NFkB: 8; HSF1 inh: 1; HSF1 activator: -4; TROY signal inh: -7

What do the screens show for `CN1C(=O)C2C(c3ccc(N(C)C)cc3)=NN(Cc3ccccc3)C2C1=O` (stereo unspecified)?
LGR2 antag: -16; TWEAK Fn14 block: 6; EBV LMP1 NFkB: 4; HSF1 inh: 29; HSF1 activator: 75*; TROY signal inh: -11

What do the screens show for `O=C(Cn1ncc(Cl)c(Cl)c1=O)NC(=O)NC1CCCCC1`?
LGR2 antag: 96*; TWEAK Fn14 block: 104*; EBV LMP1 NFkB: 4; TROY signal inh: 49

Results for CCN(CC)S(=O)(=O)c1ccc(S(=O)(=O)N(CC(=O)Nc2ccccc2)CC2CCCO2)cc1 (stereo unspecified) ?
TWEAK Fn14 block: -26; EBV LMP1 NFkB: -3; HSF1 inh: 8; HSF1 activator: 5; TROY signal inh: 6

How did O=C(N/N=C/c1ccc(-c2cccc(C(F)(F)F)c2)o1)c1ccccc1Br do in these assays?
TWEAK Fn14 block: 59*; EBV LMP1 NFkB: -7; HSF1 inh: 2; HSF1 activator: 38; TROY signal inh: 65*

How did O=C(CCCN1C(=O)/C(=C/c2cccs2)SC1=S)Nc1cccc(O)c1 do in these assays?
LGR2 antag: -1; TWEAK Fn14 block: 25; EBV LMP1 NFkB: 5; HSF1 inh: -3; HSF1 activator: -8; TROY signal inh: 21

Results for OCCCNc1ncnc2scc(-c3ccc(Cl)cc3)c12 ?
LGR2 antag: 19; TWEAK Fn14 block: 73*; EBV LMP1 NFkB: 25; HSF1 inh: -41; HSF1 activator: -45; TROY signal inh: 32

How did CSc1nc2ccc(NC(=O)c3ccccn3)cc2s1 do in these assays?
LGR2 antag: 71*; TWEAK Fn14 block: 72*; EBV LMP1 NFkB: 4; HSF1 inh: 15; HSF1 activator: 17; TROY signal inh: 26

How did C[C@@H]1CN([C@H](C)CO)C(=O)Cc2cc(NC(=O)CCC(F)(F)F)ccc2O[C@@H]1CN(C)Cc1ccc2c(c1)OCO2 do in these assays?
LGR2 antag: -7

Results for C[C@@H]1CCCCO[C@H](CN(C)Cc2ccc3c(c2)OCO3)[C@H](C)CN([C@H](C)CO)C(=O)c2cc(NC(=O)Cc3ccccc3)ccc2O1 ?
LGR2 antag: 7

How did CCN=C1NN=C(c2cc(C)n(Cc3ccco3)c2C)CS1 do in these assays?
TWEAK Fn14 block: 48; EBV LMP1 NFkB: 70*; HSF1 inh: -16; HSF1 activator: -23; TROY signal inh: -1

What do the screens show for `CC(OC(=O)CCCSc1nc2ccccc2s1)C(=O)NC(N)=O` (stereo unspecified)?
LGR2 antag: 5; TWEAK Fn14 block: 22; EBV LMP1 NFkB: 0; HSF1 inh: -10; HSF1 activator: 3; TROY signal inh: 11

How did Cc1cc(C)c(CSc2ncc(-c3ccc([N+](=O)[O-])cc3)[nH]2)c(C)c1 do in these assays?
LGR2 antag: 3; TWEAK Fn14 block: 41; EBV LMP1 NFkB: -3; HSF1 inh: 8; HSF1 activator: 17; TROY signal inh: 57*

How did CCc1cc(C(=O)NCC(C)(C)N2CCOCC2)sc1C do in these assays?
LGR2 antag: -1; TWEAK Fn14 block: -12; EBV LMP1 NFkB: 2; HSF1 inh: -68*; HSF1 activator: -76; TROY signal inh: 15

How did O=C(Nc1ccccc1)Nc1cc(OCC(F)(F)F)cc(OCC(F)(F)F)c1 do in these assays?
LGR2 antag: 30; TWEAK Fn14 block: 59*; EBV LMP1 NFkB: -5; HSF1 inh: -2; HSF1 activator: -27; TROY signal inh: 43

What do the screens show for `CCCCN(C)C(=O)CCC(=O)Nc1ccc2nc(N3CCN(C)CC3)cc(C)c2c1`?
LGR2 antag: -4; TWEAK Fn14 block: -6; EBV LMP1 NFkB: -16; HSF1 inh: -70*; HSF1 activator: -76; TROY signal inh: -4

Results for CCc1cc(Cl)c(OC)c(C(=O)NC[C@@H]2CCCN2CC)c1O ?
LGR2 antag: -1; TWEAK Fn14 block: -27; EBV LMP1 NFkB: 71*!; HSF1 inh: 2; HSF1 activator: -7; TROY signal inh: 4

How did Cc1cc(Nc2ccccc2)nn1C(=O)c1ccccc1 do in these assays?
TWEAK Fn14 block: 7; EBV LMP1 NFkB: 6; HSF1 inh: 13; HSF1 activator: 8; TROY signal inh: 18

How did C[C@H](NS(=O)(=O)c1ccc(Cl)cc1)C(=O)OCC(=O)NC(=O)Nc1ccc2c(c1)OCCO2 do in these assays?
LGR2 antag: -22; TWEAK Fn14 block: 64*; EBV LMP1 NFkB: -7; HSF1 inh: 1; HSF1 activator: 2; TROY signal inh: 2

How did C/C(=N/OCc1ccc(Br)cc1)c1ccccn1 do in these assays?
LGR2 antag: -86; TWEAK Fn14 block: -36; EBV LMP1 NFkB: -51; HSF1 inh: 22; HSF1 activator: 84*; TROY signal inh: -78

Results for CN(C)c1ccc(N=C/C=C2\N(C)c3ccccc3C2(C)C)cc1 ?
TWEAK Fn14 block: 51*; EBV LMP1 NFkB: -4; HSF1 inh: -37; HSF1 activator: -34; TROY signal inh: 12

How did CCOC(=S)SCC(=O)Nc1nc(C)c(C)s1 do in these assays?
LGR2 antag: -2; TWEAK Fn14 block: -4; EBV LMP1 NFkB: 2; HSF1 inh: 164; HSF1 activator: 236*; TROY signal inh: -4

High-throughput results from PubChem.
